In PubChem BioAssay (NCI):
Compounds without any hit were thinned out: in the full panel of roughly 79,000, 15% have a hit. The source made the active and inactive calls. Cut-off read from the data, not from the text of the source: active = growth inhibition above about 70%; inactive = the rest.

Experiment: NCI Yeast Anticancer Drug Screen. Data for the sgs1 mgt1 strain (AID 161);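 note: 0% = growth of cultures given vehicle only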
Settings: S. cerevisiae sgs1 mgt1 strain, at 50.0 µM, hits give high values
How it was run: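 Read-out: growth inhibition vs vehicle controls. Cells: mutant yeast strain deficient in DNA damage repair.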

| Compound | growth inhibition |
| --- | --- |
| CCOP(=O)(OCC)C(Cc1ccccc1)N=C(c1ccccc1)c1ccccc1 (centres undefined) | 98.8% (active) |
| CCc1ncnc2cc(OCC3CO3)c(OC)cc12 (centres undefined) | 82.7% (active) |
| CCOC(=O)[C@H]1Nc2ccccc2C2c3ccccc3CC21 (some centres undefined) | 91.4% (active) |
| O=CNc1ccc2c(c1)C(=O)c1ccccc1-2 | 19.3% (inactive) |
| CCOc1ccc2c(c1)c(CC(=O)O)cn2C | 23.4% (inactive) |
| OC1CSCCCSCCSCCCSC1 | 28.7% (inactive) |
| N#Cc1c(N)[nH]c2ccc(Sc3ccccc3)cc12 | 52.9% (inactive) |
| Cc1ccc(-c2ccc(Nc3c4ccccc4nc4ccccc34)cc2)cn1 | 80.2% (active) |
| c1ccc2c(c1)NC(NC1Nc3ccccc3N1)N2 | 15.7% (inactive) |
| OC(COc1cccc2ccccc12)CN1CCOCC1 (centres undefined) | 46.5% (inactive) |
| CCC/C(Cl)=N\OC(=O)Nc1ccc(Br)cc1 | 84% (active) |
| COc1ccc(/C=C2\SC(=S)N(/C=C/c3nc4ccccc4[nH]c3=O)C2=O)cc1OC | 87% (active) |
| O=C(NNc1ccnc2cc(Cl)ccc12)/C(=C\c1ccccc1Cl)NC(=O)c1ccccc1 | 73% (active) |
| CSC1=NNC(SC)=NN1 | 58.5% (inactive) |
| Cc1c(C2=C(Br)C(=O)N(C)C2=O)c(=O)n(C)c(=O)n1C | 58.6% (inactive) |
| NCCNc1ccc(NCCN)c2c1C(=O)c1c(O)ccc(O)c1C2=O | 65% (inactive) |
| Cn1c(=O)c(-c2ccccc2)c(N=[N+]=[N-])c2ccccc21 | 87.4% (active) |
| CCCCCCCCCCCCCCCCCCOCC(O)COP(=O)(O)OCC1OC(n2cc(F)c(=O)[nH]c2=O)CC1O (centres undefined) | 88.3% (active) |
| CCS(=O)(=O)c1ccc(/C=C/C=N/NC(=S)NCC(C)C)cc1 | 77% (active) |
| CCC(=O)Oc1c(Cl)cc(Cl)c2ccccc12 | 32% (inactive) |

| Compound | growth inhibition |
| --- | --- |
| COc1cc2c3c(cccc3c1)C(=O)N(CCN(C)C)C2=O | -13.1% (inactive) |
| CN(C)c1ccc(C(C#N)=C(C#N)C#N)cc1 | 73.2% (active) |
| O=C(CCCN1CCC2(CC1)CC(=O)N(N1CCCCCC1)C2=O)c1ccc(F)cc1 | 84.4% (active) |
| O=C1C2C(C(=O)N1c1ccc(OCc3ccccc3)cc1)C1c3ccccc3C2C2CCCCN21 (centres undefined) | 90.7% (active) |
| CCN(CC)CCC(=O)c1ccc(Oc2ccc(F)cc2)cc1 | 76.5% (active) |
| O=Nc1c(NO)ccc2nn(-c3ccccc3)nc12 | 87.2% (active) |
| CC(=O)SCCC[Si](C)(C)CCCSC(C)=O | 70.8% (active) |
| O=C(O)C1CCCCC1c1c2ccc(=O)c(O)c-2oc2c(O)c(O)ccc12 (centres undefined) | 59.4% (inactive) |
| Cc1ccc(NN(NC(=O)OC(C)C)C(=O)OC(C)C)cc1 | 29.6% (inactive) |
| O=C1c2ccccc2C(=O)c2cc(CBr)ccc21 | 99.2% (active) |
| Cc1c(C(Cc2ccccc2N(C)C(=O)/C=C\C(=O)O)c2c[nH]c3ccccc23)c2ccccc2n1C (centres undefined) | 86.9% (active) |
| CC(C)/C(Cl)=N\OC(=O)Nc1ccc(F)cc1 | 88.7% (active) |
| O=C1OC(=O)C2CCCC3CCCC1C32 (centres undefined) | 55.1% (inactive) |
| CCOC(=O)C(NC(=O)c1ccccc1)(N1CCN(c2cc3c(cc2F)c(=O)c(C(=O)O)cn3C2CC2)CC1)C(F)(F)F (centres undefined) | -4.1% (inactive) |
| COc1ccc(NC(=S)N/N=C(\c2ccccc2)c2ccccn2)cc1 | 78.3% (active) |
| C=CCC1=C(C)C(OC(=O)/C=C/c2ccccc2)CC1=O (centres undefined) | 19.4% (inactive) |
| NNc1c(F)c(F)cc(F)c1F | 67.9% (inactive) |
| COP(=O)(OC)/C(=C\C1=CN(C(c2ccccc2)(c2ccccc2)c2ccccc2)CN1)NC=O | 98.3% (active) |
| COC(=O)c1cc(-c2ccc(C)cc2)[nH]c(=O)c1C#N | 84.3% (active) |
